Experimental data taken from PubChem BioAssay.
The source made the active and inactive calls.

What was measured:
[1] = tested on: Plasmodium falciparum Sir2 (PF13_0152, Sir2A); assay: Plasmodium falciparum Sir2A binding compounds – biochemical, small-molecule microarray, 635 nm fluorescence, primary screen (AID 1098); details: fluorescence 635 nm, higher = more signal;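 note: score merges spot fluorescence intensity with its signal-to-noise ratio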
[2] = probe aDKK1 binding to arrayed compounds – biochemical, biotinylated probe, 635/667 nm fluorescence, primary screen (AID 1099); details: small-molecule microarray, higher = more signal;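 note: score merges 667nm spot fluorescence with signal to noise across triplicate slides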
[3] = probe aCHRDL2 binding to arrayed compounds – biochemical, biotinylated probe, 635/667 nm fluorescence, primary screen (AID 1100); details: small-molecule microarray, higher = more signal
[4] = change in splice reporter luminescence, either direction, cell-based, HEK293, spliceosome inhibition project, primary screen (AID 1101); details: HEK293 splicing luciferase reporter, 24 h, higher = more signal, called active from +8 up or from −8 down;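 note: HEK293 cells carrying a splicing-competent luciferase reporter gene; test concentration not given here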
[5] = target: Fibroblast growth factor 10 (Homo sapiens) (UniProt O15520); assay: compounds binding fibroblast growth factor 10 – biochemical, small-molecule microarray, 635 nm fluorescence, primary screen (AID 1102); details: FGF10 binding, fluorescence 635 nm, higher = more signal
Chain of Fibroblast growth factor 10 (Homo sapiens) (O15520 whole entry, looked up): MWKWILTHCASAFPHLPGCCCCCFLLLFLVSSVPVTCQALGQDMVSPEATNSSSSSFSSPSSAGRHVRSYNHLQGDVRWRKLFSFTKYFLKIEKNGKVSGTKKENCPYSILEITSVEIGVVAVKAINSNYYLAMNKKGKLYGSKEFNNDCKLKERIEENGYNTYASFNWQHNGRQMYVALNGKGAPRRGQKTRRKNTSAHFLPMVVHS

[6] = tested on: glycogen synthase kinase-3 (GSK3A per assay name; protocol says GSK3B); assay: compounds binding glycogen synthase kinase-3 – biochemical, small-molecule microarray, 635 nm fluorescence, GSK3A, primary screen (AID 1103); details: fluorescence 635 nm, higher = more signal; note: the record names both GSK3A and GSK3B
[7] = target: Epidermal growth factor receptor (Homo sapiens) (UniProt P00533); assay: compounds binding epidermal growth factor receptor – biochemical, small-molecule microarray, 635 nm fluorescence, primary screen (AID 1104); details: EGFR binding, higher = more signal;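 note: score merges 667 nm emission intensity with spot signal to noise over triplicate slides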
Chain of Epidermal growth factor receptor (Homo sapiens) (P00533 whole entry, looked up): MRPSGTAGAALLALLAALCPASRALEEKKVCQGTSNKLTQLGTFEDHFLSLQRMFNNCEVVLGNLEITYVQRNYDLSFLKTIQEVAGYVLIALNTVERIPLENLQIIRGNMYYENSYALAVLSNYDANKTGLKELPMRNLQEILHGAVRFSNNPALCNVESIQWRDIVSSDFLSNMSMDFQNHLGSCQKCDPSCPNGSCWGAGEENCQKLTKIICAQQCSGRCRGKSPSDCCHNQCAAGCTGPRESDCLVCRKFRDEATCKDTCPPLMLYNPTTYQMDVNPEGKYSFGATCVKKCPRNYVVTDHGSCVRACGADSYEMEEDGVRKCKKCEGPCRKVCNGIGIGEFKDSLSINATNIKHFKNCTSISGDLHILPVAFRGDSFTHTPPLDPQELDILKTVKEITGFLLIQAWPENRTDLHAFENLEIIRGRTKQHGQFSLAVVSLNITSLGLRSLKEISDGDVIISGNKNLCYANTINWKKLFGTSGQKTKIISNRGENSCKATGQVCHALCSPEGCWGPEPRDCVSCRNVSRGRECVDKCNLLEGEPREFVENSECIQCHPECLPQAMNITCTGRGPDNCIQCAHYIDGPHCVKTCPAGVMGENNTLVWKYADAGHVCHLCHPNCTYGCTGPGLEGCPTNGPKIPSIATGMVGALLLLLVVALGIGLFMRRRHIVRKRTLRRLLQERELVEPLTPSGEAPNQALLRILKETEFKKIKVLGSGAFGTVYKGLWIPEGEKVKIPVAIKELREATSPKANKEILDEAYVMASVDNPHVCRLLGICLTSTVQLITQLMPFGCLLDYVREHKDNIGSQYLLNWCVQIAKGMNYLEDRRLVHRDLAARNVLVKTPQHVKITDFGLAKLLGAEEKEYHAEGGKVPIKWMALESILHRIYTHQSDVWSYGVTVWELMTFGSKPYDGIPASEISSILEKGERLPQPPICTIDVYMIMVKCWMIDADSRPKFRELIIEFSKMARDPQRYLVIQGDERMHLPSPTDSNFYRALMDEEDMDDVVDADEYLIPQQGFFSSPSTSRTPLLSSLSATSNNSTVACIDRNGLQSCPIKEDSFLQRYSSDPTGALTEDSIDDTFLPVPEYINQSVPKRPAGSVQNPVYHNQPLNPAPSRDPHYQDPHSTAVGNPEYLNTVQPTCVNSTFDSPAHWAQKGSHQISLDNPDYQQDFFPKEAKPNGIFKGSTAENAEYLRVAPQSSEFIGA

[8] = target: Follistatin-related protein 3 (Homo sapiens) (UniProt O95633); assay: compounds binding follistatin-related protein 3 – biochemical, small-molecule microarray, 635 nm fluorescence, primary screen (AID 1105); details: FSTL3 binding, higher = more signal;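 note: score merges emission near 667 nm and signal to noise per printed spot across three slides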
Chain of Follistatin-related protein 3 (Homo sapiens) (O95633 whole entry, looked up): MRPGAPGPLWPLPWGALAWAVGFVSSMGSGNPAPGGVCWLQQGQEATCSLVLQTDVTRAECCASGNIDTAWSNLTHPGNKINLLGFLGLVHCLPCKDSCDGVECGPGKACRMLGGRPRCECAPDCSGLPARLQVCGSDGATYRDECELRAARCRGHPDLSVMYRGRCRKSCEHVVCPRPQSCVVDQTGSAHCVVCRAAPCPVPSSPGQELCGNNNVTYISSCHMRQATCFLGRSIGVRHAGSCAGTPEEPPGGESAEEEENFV

[9] = target: Dickkopf-related protein 1 (Homo sapiens) (UniProt O94907); assay: small molecules binding DKK1 protein – biochemical, small-molecule microarray, 635 nm fluorescence scan, primary screen (AID 1106); details: higher = more signal;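 note: score merges emission near 667 nm with signal to noise over three replicate slides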
Chain of Dickkopf-related protein 1 (Homo sapiens) (O94907 whole entry, looked up): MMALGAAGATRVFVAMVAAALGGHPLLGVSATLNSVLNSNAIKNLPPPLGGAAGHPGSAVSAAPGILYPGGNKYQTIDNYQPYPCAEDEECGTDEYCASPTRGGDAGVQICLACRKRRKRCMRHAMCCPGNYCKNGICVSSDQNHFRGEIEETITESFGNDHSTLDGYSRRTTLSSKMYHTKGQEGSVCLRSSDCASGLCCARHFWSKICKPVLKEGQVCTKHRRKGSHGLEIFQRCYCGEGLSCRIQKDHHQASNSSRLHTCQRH

[10] = tested on: Inhibin beta A chain (activin A); assay: small molecules binding activin A – biochemical, small-molecule microarray, 635 nm fluorescence scan, primary screen (AID 1107); details: INHBA, higher = more signal;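 note: mouse activin A protein probed at 4.33 µg/mL on printed slides; score merges bound-protein fluorescence near 667 nm with spot signal-to-noise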
[11] = tested on: Human papillomavirus type 1a protein E7 (residues 44-93); assay: small molecules binding HPV E7 44-93 – biochemical, small-molecule microarray, residues 44-93, 635 nm fluorescence, primary screen (AID 1108); details: fluorescence 635 nm, higher = more signal;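 note: E7 fragment applied at 1 µg/mL in TBST for 1 h at 4 C; score combines spot fluorescence with its signal to noise ratio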
[12] = hepatitis C replication reporter changes, two-sided – Huh7 cells, luciferase reporter, HCV replication inhibitor project, primary screen (AID 1109); details: Huh7 HCV replicon luciferase reporter, 48 h; higher = more signal;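 note: huh7 hepatoma cells harbouring a luciferase neomycin HCV replicon reporter; luciferase luminescence as measure of HCV replicon replication; test concentration not given here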
[13] = target: Left-right determination factor 2 (Homo sapiens) (UniProt O00292); assay: small molecules binding LEFTY2 protein – biochemical, small-molecule microarray, 635 nm fluorescence scan, primary screen (AID 1110); details: higher = more signal
Chain of Left-right determination factor 2 (Homo sapiens) (O00292 whole entry, looked up): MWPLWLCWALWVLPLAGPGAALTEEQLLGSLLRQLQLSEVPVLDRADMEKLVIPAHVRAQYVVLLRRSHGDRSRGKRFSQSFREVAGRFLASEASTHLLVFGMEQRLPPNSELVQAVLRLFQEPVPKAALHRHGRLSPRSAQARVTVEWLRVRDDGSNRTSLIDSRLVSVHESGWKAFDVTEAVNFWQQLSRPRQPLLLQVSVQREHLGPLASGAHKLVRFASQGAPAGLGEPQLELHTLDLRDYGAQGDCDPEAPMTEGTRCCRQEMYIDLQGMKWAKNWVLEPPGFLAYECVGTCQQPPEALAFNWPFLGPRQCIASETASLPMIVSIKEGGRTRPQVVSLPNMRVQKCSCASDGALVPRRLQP

[14] = target: Calmodulin-1 (Homo sapiens) (UniProt P0DP23); assay: small molecules binding calmodulin-1 with EGTA – biochemical, small-molecule microarray, Cy5-labelled CALM1, profiling panel (AID 1111); details: Cy5-CALM1 binding fluorescence, higher = more signal;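 note: labelled calmodulin applied in Tris saline Tween buffer holding calcium plus EGTA and DTT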
[15] = target: Calmodulin-1 (Homo sapiens) (UniProt P0DP23); assay: small molecules binding Ca-loaded calmodulin-1 – biochemical, small-molecule microarray, Cy5-labelled CALM1, plus calcium, artefact control for SMM control-protein annotation, profiling panel (AID 1112); details: Cy5-CALM1 binding fluorescence, higher = more signal;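 note: score merges spot fluorescence with signal to noise from triplicate slides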
[16] = probe aWnt5a binding to arrayed compounds – biochemical, biotinylated probe, 635/667 nm fluorescence, primary screen (AID 1113); details: small-molecule microarray, higher = more signal;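 note: score merges 667 nm fluorescence intensity with signal-to-noise per printed feature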
[17] = probe aShh binding to arrayed compounds – biochemical, biotinylated probe, 635/667 nm fluorescence, primary screen (AID 1114); details: small-molecule microarray, higher = more signal;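 note: probe is biotin-labelled aShh protein from a stem cell growth factor screen; measures binding of labelled protein to compounds printed on the slide; score merges feature fluorescence at 667 nm with signal-to-noise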
[18] = probe aNog binding to arrayed compounds – biochemical, biotinylated probe, 635/667 nm fluorescence, primary screen (AID 1115); details: small-molecule microarray, higher = more signal;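 note: probe is biotinylated aNog protein used at 0.15 µg/mL for 1 h at 4 C; z-score combines 667 nm fluorescence of each spot with its signal to noise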
[19] = target: Torsin-1A-interacting protein 1 (Homo sapiens) (UniProt Q5JTV8); assay: compound microarray binding of lysate hLAP1 – cell lysate, small-molecule microarray, COS7 lysate, 635/667 nm fluorescence, primary screen (AID 1116); details: 635 nm fluorescence, higher = more signal
Chain of Torsin-1A-interacting protein 1 (Homo sapiens) (Q5JTV8 whole entry, looked up): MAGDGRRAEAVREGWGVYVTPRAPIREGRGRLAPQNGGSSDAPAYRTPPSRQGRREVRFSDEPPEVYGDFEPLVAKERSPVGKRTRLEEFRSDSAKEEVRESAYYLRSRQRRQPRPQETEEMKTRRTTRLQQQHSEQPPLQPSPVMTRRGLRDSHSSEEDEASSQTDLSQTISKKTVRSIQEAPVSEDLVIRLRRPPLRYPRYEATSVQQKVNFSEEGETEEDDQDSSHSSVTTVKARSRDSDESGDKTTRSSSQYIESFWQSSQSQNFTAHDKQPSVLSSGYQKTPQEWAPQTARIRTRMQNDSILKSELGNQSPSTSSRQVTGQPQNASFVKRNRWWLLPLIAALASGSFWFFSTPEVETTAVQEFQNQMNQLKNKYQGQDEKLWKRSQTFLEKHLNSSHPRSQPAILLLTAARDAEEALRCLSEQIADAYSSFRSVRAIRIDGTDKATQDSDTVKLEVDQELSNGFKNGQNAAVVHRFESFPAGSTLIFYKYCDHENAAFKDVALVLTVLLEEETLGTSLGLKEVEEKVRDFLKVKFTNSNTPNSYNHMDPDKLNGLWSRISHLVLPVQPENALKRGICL

[20] = target: Alpha-bungarotoxin (Bungarus multicinctus) (UniProt P60615); assay: compounds binding labelled alpha-BTX control protein – biochemical, small-molecule microarray, Alexa647 label, 635/667 nm fluorescence, artefact control for SMM control protein annotation, profiling panel (AID 1117); details: alpha-BTX-A647 binding fluorescence, higher = more signal
Chain of Alpha-bungarotoxin (Bungarus multicinctus) (P60615 whole entry, looked up): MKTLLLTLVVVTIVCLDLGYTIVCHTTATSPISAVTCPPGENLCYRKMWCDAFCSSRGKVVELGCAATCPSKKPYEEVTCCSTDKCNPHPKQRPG

| SMILES | composite z-score [1] | composite z-score [2] | composite z-score [3] | z-score [4] | composite z-score [5] | composite z-score [6] | composite z-score [7] | composite z-score [8] | composite z-score [9] | composite z-score [10] | composite z-score [11] | z-score [12] | composite z-score [13] | composite z-score [14] | composite z-score [15] | composite z-score [16] | composite z-score [17] | composite z-score [18] | composite z-score [19] | composite z-score [20] |
| --- | --- | --- | --- | --- | --- | --- | --- | --- | --- | --- | --- | --- | --- | --- | --- | --- | --- | --- | --- | --- |
| C=CC[C@]12N=C(c3ccc(OCCCO)cc3)O[C@H]1c1ccccc1N(C)C2=O | 1.24 | 0.765 | 0.864 | -1.06 (inactive) | 0.597 | 1.3 | 0.177 | 0.472 | 0.334 | 1.3 | 0.871 | -1.57 | 0.0374 | 0.287 | -0.274 | 0.0169 | 0.287 | 1.99 | 1.41 | 0.707 |
| CC(=O)n1cc(C(O)C2C=CC3C(=O)N(Cc4ccccc4)C(=O)C3N2n2cnnc2)c2ccccc21 (stereo not given) | 1.17 | -0.0358 | 0.205 | 0.108 (inactive) | -0.167 | -0.243 | -0.0707 | 0.19 | 0.12 | 0.713 | -0.179 | -1.49 | 0.0796 | 0.416 | -0.568 | -0.0721 | -0.0626 | -0.305 | 0.463 | 1.09 |
| O=C1O[C@H](c2ccccc2)[C@H](c2ccccc2)N2[C@H]1[C@@H](C(=O)O)[C@]1(C(=O)Nc3ccccc31)[C@H]2c1ccc(O)cc1 | 0.663 | -0.391 | 0.253 | -0.531 (inactive) | 0.619 | -0.219 | -0.552 | -0.532 | -0.836 | -1.37 | 0.49 | -0.361 | -0.274 | -0.2 | -0.262 | -0.1 | -0.262 | 0.101 | -0.321 | -0.286 |
| CCOC(=O)C[C@H]1[C@H](OC(=O)Cc2ccc3c(c2)OCO3)[C@@H](NC(=O)C2CCCCC2)c2cc(OCCCO)ccc2N1C(=O)c1ccc2ccccc2n1 | 0.774 | 0.034 | -0.529 | -1.49 (inactive) | 1.47 | 0.72 | 0.713 | 1.18 | 1.65 | 0.0341 | 1.33 | -1.27 | 0.924 | 0.0105 | -0.896 | -0.1 | -0.164 | 0.0862 | 0.746 | 0.663 |
| C[C@@H](OCc1ccccc1)C1NC(=O)[C@@]23C(=O)N[C@@H](Cc4ccccc4)C2[C@H](C)[C@@]2(C)O[C@H]2C3/C=C/C/C=C\CNC(=O)CNC1=O (stereo not given in full) | 1.4 | -0.354 | -0.217 | 0.848 (inactive) | -0.389 | -0.764 | -0.497 | -0.467 | -0.166 | 1.57 | -0.816 | -0.712 | 0.367 | -1.15 | -1.02 | -0.199 | -0.179 | -0.323 | -0.143 | -1.56 |
| C=CCOC(=O)[C@@H]1[C@H]2C(=O)O[C@H](c3ccccc3)[C@H](c3ccccc3)N2[C@H](c2ccc(OCCOC(=O)[C@H]3C[C@H]4C(=O)N[C@@H](CCCCN(C)C)C(=O)N4[C@H]3c3cccc(OCCO)c3)cc2)[C@@]12C(=O)Nc1ccc(I)cc12 | 1.41 | 0.097 | -0.0926 | 0.348 (inactive) | 1.02 | 1.32 | 0.605 | 1.32 | 0.626 | 0.208 | 1.42 | -1.14 | 0.724 | 0.993 | -0.069 | -0.13 | 0.123 | -0.0863 | 1.03 | 2.07 |
| COCCCNC(=O)[C@@]1(Sc2ccc(C)cc2)CC(=O)N(Cc2cc(C(F)(F)F)cc(C(F)(F)F)c2)[C@@H]1c1ccc(CO)cc1 | 1.08 | -0.0248 | -0.0087 | 0.261 (inactive) | 0.327 | -0.257 | -0.107 | 1.01 | 0.585 | 0.612 | 1.07 | -0.168 | -0.223 | 0.0267 | -0.683 | -0.096 | 0.0136 | -0.0069 | 0.156 | 2.13 |
| O=C1NC(=O)C2C1C=CC(C(O)c1c(F)cccc1Cl)N2Nc1ccccn1 (stereo not given) | 0.419 | 0.282 | 0.171 | 0.824 (inactive) | 0.48 | 0.198 | 0.409 | 0.262 | 0.465 | 1.13 | -0.465 | -0.469 | 0.5 | -1.19 | -0.625 | 0.0108 | -0.0274 | -0.207 | 0.505 | -0.358 |
